Only some compounds are listed: those with a hit (about 4.8% of all), similar ones and a draw of the others.
ATXN2 expr inh: Primary qHTS for Inhibitors of ATXN expression; HEK-293 ATXN2-luciferase reporter, luminescence, 24 h; Potency, µM (doses to about 57 µM), most hits filed as inhibitors; 0.72% of 360,000 active; further: nearly all actives have a fitted effect of over 55% in size
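ATXN2-luciferase reporter cells (luciferase flanked by upstream and downstream ATXN2 gene portions) were treated 24 h at 37 °C with compounds at up to 57 uM. SteadyGlo luminescence gave expression; GF-AFC fluorescence gave viability.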
IL1B secr inh: qHTS for Inhibitors of Inflammasome Signaling: IL-1-beta AlphaLISA Primary Screen; 4.7% of 360,000 active; THP-1 LPS/ATP IL-1B secretion, AlphaLISA, 16 h; hits give low values; AID 743279, 2014; activity change, % at 57.5 µM; in the data active means activity change below about -50%; inconclusive means mostly about -30% to -49%
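Secreted IL-1B measured by AlphaLISA bead assay after 16 h compound exposure of THP-1 cells; compounds (final up to 57.5 uM) added 1 h before LPS (250 ng/mL) and ATP (1.25 mM) stimulation; lower signal means less secretion.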
ATXN viability: Viability Counterscreen for Primary qHTS for Inhibitors of ATXN expression; S2 cells (HEK-293 line with an ATXN2-luciferase reporter) viability, CellTiter-Fluor protease fluorescence, 24 h; Potency, µM (titrated, usually from 56.7 µM), actives largely listed as cytotoxic; 0.49% of 400,000 active; AID 651635, 2014; further: nearly all actives have a fitted effect of over 40% in size
USP2a block: qHTS Assay for Inhibitors of Ubiquitin-specific Protease USP2a Using CHOP2 as the Reporter; USP2 core, Ub-CHOP2 coupled fluorogenic reporter, 485/531; Potency, µM (titrated, usually from 38.3 µM), hits mostly inhibitors; 0.01% of 330,000 active; AID 463254, 2010
Target sequence (O75604 whole entry, looked up): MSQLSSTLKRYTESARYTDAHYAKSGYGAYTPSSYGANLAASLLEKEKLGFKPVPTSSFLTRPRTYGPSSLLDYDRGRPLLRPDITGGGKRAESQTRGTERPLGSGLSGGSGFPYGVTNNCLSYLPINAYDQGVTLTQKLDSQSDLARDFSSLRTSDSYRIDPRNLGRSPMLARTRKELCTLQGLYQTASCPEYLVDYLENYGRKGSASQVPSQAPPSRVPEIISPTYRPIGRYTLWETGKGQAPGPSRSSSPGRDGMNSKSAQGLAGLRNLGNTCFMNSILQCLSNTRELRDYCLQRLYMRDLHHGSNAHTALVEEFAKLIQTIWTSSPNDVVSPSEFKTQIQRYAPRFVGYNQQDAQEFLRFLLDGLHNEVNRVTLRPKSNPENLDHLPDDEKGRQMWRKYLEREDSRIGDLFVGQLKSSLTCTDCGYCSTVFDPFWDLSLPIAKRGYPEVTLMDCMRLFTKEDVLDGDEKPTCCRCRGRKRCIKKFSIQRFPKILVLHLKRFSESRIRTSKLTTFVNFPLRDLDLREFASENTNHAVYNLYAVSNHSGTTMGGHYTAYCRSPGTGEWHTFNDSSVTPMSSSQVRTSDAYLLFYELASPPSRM
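USP2 core (10nM final) preincubated 30min RT with compound in 20mM Tris-HCl pH 8.0, 2mM CaCl2, 2mM beta-mercaptoethanol, 0.05% CHAPS; 25nM Ub-CHOP2 plus 25nM reporter substrate added, fluorescence (Ex485/Em531) read after 60min.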
USP1-UAF1 inh: Inhibitors of USP1/UAF1: Primary Screen. Potency, µM (doses to about 57.1 µM), most hits filed as inhibitors. recombinant USP1/UAF1, Ub-Rhodamine cleavage fluorescence. 0.23% of 390,000 active. Ubiquitin carboxyl-terminal hydrolase 1 (Homo sapiens), O94782. AID 743255, 2014; further: nearly all actives have a fitted effect of over 60% in size
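In this screen, compounds sit with the deubiquitinase complex (1nM) for 15 min at room temperature before Ub-Rho is added at 150nM final. Fluorescence rise is then followed for 6 reads every 60 seconds.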
Of the large screens only hits and unclear results are named; the others gave an inactive call. Unless noted, the call rests on the fitted dose curve; in most records, active means well fitted curve in the direction sought with a large enough effect; inconclusive means small, poorly fitted or top-dose-only effect, or another doubt; inactive means no such curve, though single readings can be large; an effect the other way counts as inactive or inconclusive.

Nc1ncnc2c1ncn2CCOc1ccccc1	none
COc1ccc(C2CC(c3ccccc3)=NN2C(=O)COC(=O)c2cccc(N)c2)cc1 (centres undefined)	none (no result: ATXN2 expr inh)
CCOCc1cc(CN2CCCC(CNC(=O)c3ccco3)C2)ccc1OC (centres undefined)	none
Cn1cc(CN2CCCC(CO)(Cc3ccccc3)C2)c2ccccc21 (centres undefined)	IL1B secr inh -59, USP1-UAF1 inh inconclusive
NCCCC[C@H]1CNC(=S)N1CCc1cc(C(F)(F)F)cc(C(F)(F)F)c1	IL1B secr inh -50.9
Cc1ccc(O)c(C(=O)c2cc(C#N)c(=O)n(-c3c(C)n(C)n(-c4ccccc4)c3=O)c2)c1	none
O=C(c1ccc(Cl)cc1)N1CCC(c2ccncc2)CC1	none (no result: IL1B secr inh, USP2a block)
CCC(=O)N1CCN(c2ccnc3cc(Cl)ccc23)CC1	ATXN2 expr inh inconclusive, ATXN viability inconclusive
O=C(CSc1ccccc1)Nc1ccc2c(c1)OCCO2	none
CC(C)c1ccc(CC(=O)N2CCC2(C)C(=O)NCC(C)(C)C)cc1 (centres undefined)	IL1B secr inh -74 (no result: USP2a block, USP1-UAF1 inh)
Nc1c(Cl)cc2c(c1Br)Cc1ccccc1-2	none (no result: USP2a block)
Cc1ccc(Nc2nnc(SCC(=O)NC3CCCc4ccccc43)s2)cc1 (centres undefined)	none
CN1CCN(c2ccc(S(=O)(=O)N3CCCCC3)cc2NC(=O)COc2cccc(Cl)c2)CC1	IL1B secr inh -52, ATXN viability inconclusive
COc1cc2sc3cc(NCC[C@@H]4CCCN4C)ccc3c(=O)c2cc1OC	IL1B secr inh -59.6
CC(=O)Nc1ccccc1-c1nc(CNC(=O)c2ccc(F)c(F)c2)c(C)o1	none (no result: ATXN2 expr inh, IL1B secr inh, USP2a block, USP1-UAF1 inh)
CCOCCc1nn2c(=O)cc(COC(=O)c3ccco3)nc2s1	none (no result: IL1B secr inh, USP2a block)
CCCCCN(CCCOC)C(=O)C(CCC(=O)O)NC(=O)c1ccc(Cl)c(Cl)c1 (centres undefined)	none (no result: IL1B secr inh, USP2a block, USP1-UAF1 inh)
COc1cc(/C=N/N=C(N)N)ccc1OCc1ccccc1Cl	ATXN2 expr inh inconclusive, IL1B secr inh -66, ATXN viability inconclusive
CCN(C[C@H]1N[C@@](Cc2ccccc2)(C(=O)OC)[C@H]2C(=O)N(Cc3ccccc3)C(=O)[C@@H]12)C(C)=O	IL1B secr inh -86, USP1-UAF1 inh inconclusive
O=C1Nc2cc(C(=O)NCCCN3CCCC3)ccc2S/C1=C/c1ccccc1F	IL1B secr inh inconclusive, ATXN viability inconclusive (no result: ATXN2 expr inh)
Cc1cccc2cc(CN(Cc3ccco3)S(=O)(=O)c3ccc4c(c3)OCCO4)c(=O)[nH]c12	IL1B secr inh -56.4, ATXN viability inconclusive
Cc1cc(C)c(C)c(N=Nc2nc3ccccc3n2C)c1C	ATXN2 expr inh inconclusive, IL1B secr inh inconclusive, ATXN viability inconclusive, USP1-UAF1 inh inconclusive
CCc1ccc(C(C(=O)NCc2ccc(OC)cc2)N(CCOC)C(=O)Cc2cccs2)cc1 (centres undefined)	IL1B secr inh -54.9
NCc1csc(Nc2cc(Oc3ccccc3)ncn2)n1	none (no result: USP2a block, USP1-UAF1 inh)
Cc1sc(NC(=O)c2cccs2)c(C(N)=O)c1C	IL1B secr inh -59, ATXN viability inconclusive
COc1ccc(/C=N/Nc2nc(-c3ccc(Cl)cc3)cc(C(F)(F)F)n2)cc1OC	IL1B secr inh -52.9
O=C(C[n+]1cc(Br)cc2ccccc21)c1ccc(Br)cc1	IL1B secr inh -65.7
O=C1c2cccc3cccc(c23)C(=O)N1CCO	none (no result: ATXN2 expr inh, USP2a block)
Cc1ccc(O)c(C(=O)c2cc(C#N)c(=O)n(-c3nccs3)c2)c1	USP2a block inconclusive, USP1-UAF1 inh 17.8µM (no result: ATXN viability)
NC(=O)NS(=O)(=O)c1ccc(N)cc1	none (no result: IL1B secr inh, USP2a block, USP1-UAF1 inh)
CC(=O)Nc1ccc(/C=N/Nc2nc3ccccc3[nH]2)cc1	IL1B secr inh -94, ATXN viability inconclusive (no result: ATXN2 expr inh)
COc1cccc(Nc2nc(-c3ccccc3)nc3ccccc23)c1	IL1B secr inh -73.0
CCN(CC)c1ccc(/C=N/Nc2nc3ccccc3[nH]2)cc1	IL1B secr inh -85, ATXN viability 5.6µM (no result: ATXN2 expr inh)
COC(=O)[C@]12CCCCC=C1N(Cc1cccc3ccccc13)C(=O)[C@H](CC(=O)NCCC(C)C)C2	ATXN viability inconclusive (no result: USP2a block, USP1-UAF1 inh)
CCOC(=O)c1c(-c2ccc(-c3ccccc3)cc2)csc1NC(=O)CNCCN(C)C	ATXN2 expr inh inconclusive, IL1B secr inh -104, ATXN viability inconclusive
COCC(=O)Nc1cc(C(=O)N2CCCCC2c2nccs2)c2c(c1)nc(-c1ccncc1)n2C (centres undefined)	none (no result: ATXN2 expr inh, IL1B secr inh, USP2a block, USP1-UAF1 inh)
Cc1ccc(-n2nnnc2CCl)cc1	ATXN2 expr inh inconclusive, IL1B secr inh -101, ATXN viability inconclusive
CCCN(CCC)CCCNC(=O)c1cc2cc3ccc(OC)cc3nc2o1	IL1B secr inh -77.7
CCCCCCSc1cccc(-c2nc3ccc(Cl)cn3c2NCc2ccccc2)c1	none
CCC(C)C(=O)Nc1nc(-c2ccc3c(c2)NC(=O)CO3)cs1 (centres undefined)	ATXN viability inconclusive
O=c1c(N2CCOCC2)coc2ccccc12	none (no result: ATXN2 expr inh)
CCCCOc1ccc(C(=O)NNC(=O)c2cnccn2)cc1OC	ATXN2 expr inh inconclusive, IL1B secr inh -73.3
C[C@@H]1CN([C@H](C)CO)C(=O)Cc2cc(NC(=O)Cn3cnnn3)ccc2O[C@@H]1CN(C)Cc1ccc(Cl)c(Cl)c1	IL1B secr inh -59.2, ATXN viability inconclusive, USP1-UAF1 inh inconclusive
C=C(C)COc1ccc2c(c1)CCC1C2CCC2(C)C(=O)C(=NO)CC12 (centres undefined)	ATXN2 expr inh inconclusive, IL1B secr inh -99, ATXN viability inconclusive (no result: USP2a block)
CN(C)CCN1C(=O)c2cccc3cc(N)cc(c23)C1=O	ATXN2 expr inh 5.44µM (no result: IL1B secr inh, ATXN viability, USP2a block, USP1-UAF1 inh)
CC1=C(C(=O)N(C(C)C)C(C)C)CC(CC(=O)NCc2cccc3ccccc23)C(=O)N1CCC1=CCCCC1 (centres undefined)	ATXN2 expr inh inconclusive, IL1B secr inh -80 (no result: ATXN viability, USP2a block, USP1-UAF1 inh)
Cc1ccc2c(c1)C1(C(=O)N2)N2CCCC2C(C(=O)c2ccc3ccccc3c2)C12C(=O)Nc1ccccc12 (centres undefined)	IL1B secr inh -86.4
C[C@@H]1CN([C@H](C)CO)C(=O)c2cc(NC(=O)Nc3ccc(C(F)(F)F)cc3)ccc2O[C@H]1CN(C)Cc1ccc(Cl)c(Cl)c1	ATXN2 expr inh inconclusive, IL1B secr inh -79.9, ATXN viability 12.6µM
CC(C)[C@H](CO)Nc1nc(NCc2ccc(S(N)(=O)=O)cc2)c2ncn(C(C)C)c2n1	ATXN2 expr inh inconclusive, IL1B secr inh -103, ATXN viability inconclusive
CCc1cccc(C)c1NC(=O)Cn1c(=O)cc(C)c2c(C)nn(-c3cccc(F)c3)c21	none (no result: IL1B secr inh, USP2a block)
COC(=O)c1c(NC(=O)COc2ccc(OC)cc2)sc2c1CCC(C)C2 (centres undefined)	ATXN2 expr inh inconclusive, ATXN viability inconclusive (no result: IL1B secr inh, USP2a block)
C=CCn1c(Sc2ncc([N+](=O)[O-])s2)n[nH]c1=O	ATXN2 expr inh inconclusive, IL1B secr inh -103, ATXN viability 30µM

Screening data from PubChem.
